Results as given in paper PMC5540273 (PLoS ONE, 2017).
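Note: kd values determined as follow-up on hits from a single-replicate KINOMEscan panel screen.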

What follows are molecules tested on PDPK1.
Work on `COc1cc2c(Nc3cccc(NC(=O)c4ccccc4)c3)ncnc2cc1OCCCN1CCOCC1` [GSK223810] yielded a Kd greater than 10000 nM. `CSc1ccc(NC2=C(c3ccccc3Cl)C(=O)NC2=O)cc1` [SB-342411] showed a Kd greater than 10000 nM. In the case of `Nc1nc(-c2ccc3c(N)n[nH]c3c2)cc(N2CCCCC2)n1` [GSK2228768], the Kd is reported as 540 nM. Molecule `CC(C)(C)OC(=O)NC1CCCN(c2cc(-c3ccc4c(N)n[nH]c4c3)nc(N)n2)C1` (stereo not shown) [GSK2286096] has a Kd of 37 nM.
